Results reported in article PMC12136788.
Substitutions are numbered along the chain they refer to. Whole data set: some 24,000 sequences, median “enrichment r” near 0.99, cut for the highest 2% near 3.7. The full list was thinned out, with the highest values kept by preference.

T1: UNK ZnF1-3 (human, UniProt Q9C0B0 31-174)
T1 sequence: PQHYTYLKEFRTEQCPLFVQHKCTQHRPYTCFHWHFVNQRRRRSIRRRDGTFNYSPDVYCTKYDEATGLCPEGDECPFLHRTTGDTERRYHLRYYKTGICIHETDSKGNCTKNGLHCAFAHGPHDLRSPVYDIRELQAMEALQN

B1: chr14:76904501:76904502:+_ENSMUSG00000022010_ENSMUST00000022587|mus_mus|FALSE|FALSE (ssRNA)
RNA: GGGAGUUCUACAGUCCGACGAUCUCCAUCGCCACUGGUCUACACCAUUGGGAUUUCAUGCAAUUGCAGCCAAAUUAAAAAAACAGCCCCGUGGAAAAAAAAGAGAGAGGGCGGGAGGGAGCAAGCUCCAGCAGCCUGGUUCAACAACAGAGGAUUGAGCAUCA
B2: chr8:59488481:59488482:+_ENSG00000137575_ENST00000447182|hu_mus|motif|central (ssRNA)
RNA: GGGAGUUCUACAGUCCGACGAUCUCCAGCAUCGUUACCUGUCACAGGUGCUACCAUAUAGUUCACACUGGAUGGUCUUGCGGCCAACCCUUGUGCUGGUGCUCCAGAGACCAUGGGCAUGCUCUCACAUAUUUCAGCUUCAUUCAACAGAGGAUUGAGCAUCA
B3: chr11:77340908:77340909:-_ENSG00000074201_ENST00000525064|hu_hu|hu_hu_hu_mus_True|8_108 (ssRNA)
RNA: GGGAGUUCUACAGUCCGACGAUCGUUUCGGUCCCUGGACACCGCAUGUAAACUAAUGGUGGGGUAUUCCAGUGAGAAUCCUAAUCCCGAACCAUCUAACCAGGACAGGCGGCUCUCCGCGAUGUAAAGGGUACCAGUGCCGAGCAACAGAGGAUUGAGCAUCA
B4: chr3:119217614:119217615:+_ENSG00000113845_ENST00000264244|hu_hu|FALSE|FALSE (ssRNA)
RNA: GGGAGUUCUACAGUCCGACGAUCCUCUACAGAGAAAGCUCCGCGGUGCCGGUGGCGGCACCUCCAUGGCCUUCUCUCGACCUACGGACAAACUUGAGCGCUCAGGACUUCAAGUCCUCGCGGACGUGCCGCGGGAGAGCGUAACAACAGAGGAUUGAGCAUCA
B5: 60766971_60767091_3885_CDS_ENSG00000011028_ENST00000303375|human|control|control (ssRNA)
RNA: GGGAGUUCUACAGUCCGACGAUCCGUGCGCAGCCCUCGGGCAGCCUGCGUGAGGAAGGCCUGGGUGUAGGGGUCGGGCACGUAGGCCAGGCUGGCAUUGCGGCUCUCACACAGCAGGAGGGCAUCGUGCCAGCGCAGCGGCUUCAACAGAGGAUUGAGCAUCA
B6: chr17:26793470:26793471:+_ENSMUSG00000001576_ENSMUST00000167662|mus_mus|FALSE|FALSE (ssRNA)
RNA: GGGAGUUCUACAGUCCGACGAUCAUUGGAAUCAGAGGAAAAAUUACAAAUGGCAGAGAAUCCAGCUACCCAUAAGAGACUAUUUAAGAAAAACAAAACCAAAACCAAACAAAAACAAAAAACCCCAAAACUUCCUACUGCAGGCAACAGAGGAUUGAGCAUCA
B7: 193603509_193603629_2668_3pUTR_ENSMUSG00000026623_ENSMUST00000110855|mouse|control|control (ssRNA)
RNA: GGGAGUUCUACAGUCCGACGAUCUAAAUCACAUGAACAAAAGGACAAAUCUUUCAAAAGGUUUCUACGAUGAACAGAAACUUGCUUGGCUUUGCCCUCUUAGAAGACGACUGGAAGAGACUGGGAAGUGUUUUUGAGCUGCUGCAACAGAGGAUUGAGCAUCA
B8: 87419285_87419405_2552_3pUTR_ENSMUSG00000028496_ENSMUST00000078090|mouse|control|control (ssRNA)
RNA: GGGAGUUCUACAGUCCGACGAUCGAAAAUCAAGGUGGCUAUUUGGUCCCCCCAGUUGGUAACUAUGUCCUGGAACUGGGAAAACAAAGAUGGAAACCAUAGACUGCAACAAGUUAAAGGACCUGGGAAGAGUUGGUGGAAAGUCAACAGAGGAUUGAGCAUCA
B9: chr22:38881817:38881818:-_ENSG00000100201_ENST00000396821|hu_hu|FALSE|FALSE (ssRNA)
RNA: GGGAGUUCUACAGUCCGACGAUCUUAUUCCAGACUGGAUCAUUUUGGUGGGCAGAAGAAACCUGGCAGUGAAUUCUAACUAAUCUGCAUGAAAAGACAAAUCACGAUGGUUGGGGGGAAAAAUUAAAAAAAAAAAAAGAAAAACAACAGAGGAUUGAGCAUCA
B10: chr12:55960871:55960872:-_ENSMUSG00000062929_ENSMUST00000078124|mus_mus|motif|central (ssRNA)
RNA: GGGAGUUCUACAGUCCGACGAUCUACUAAGCUUUAAGACUGCUAUACGAUUUUUUUUUCCCAAUUCAUUUUGGAAAAGCGGUGAAGGAACUGUGGCUGAGACAAACAUUCCUAAACAUCACAAUCAUCAUUAACCUUCGAAUGCAACAGAGGAUUGAGCAUCA
B11: chr22:38881817:38881818:-_ENSG00000100201_ENST00000396821|hu_hu|motif|central (ssRNA)
RNA: B9 RNA with U76G, A77G, U80G, A81G
B12: chr1:66459500:66459501:+_ENSMUSG00000015222_ENSMUST00000114013|mus_hu|motif|central (ssRNA)
RNA: GGGAGUUCUACAGUCCGACGAUCUAAAAAGGCAGGGGCAAAGGGCGAUGUUUCUGUAACUAUUUCAUUCUUCAUGACAUCGGAAGGAAGAGUGAAGCUUCCCCCUUGAAAGGGACUUGGCAUGGGAGAAUCAAACUGUUUCCCCAACAGAGGAUUGAGCAUCA
B13: chr16:45711415:45711416:-_ENSMUSG00000022658_ENSMUST00000096057|mus_hu|FALSE|FALSE (ssRNA)
RNA: GGGAGUUCUACAGUCCGACGAUCUUAUUAGGUGCAUUCUAUAAGUUGAAGAGGAGAAUUUUUGGCAAAUAAAUAAAUAAAUAAAUAAAUAAUCAAACAGAGACUCUGGGGCCCGAGGAGCUCAGGAAAACGGAAGCGGAGUCUCAACAGAGGAUUGAGCAUCA
B14: chr12:39763582:39763583:-_ENSG00000139116_ENST00000544797|hu_hu|FALSE|FALSE (ssRNA)
RNA: GGGAGUUCUACAGUCCGACGAUCCUCUAAGAAUUGGGCAUUCACUUUAAAAUCUGGAGCAGGAAGCCCAUUUUUAAUUGCUAUGUGUUUUUUUUCUUCAAUACUCUUAAAAAGGUGUUUAACAGCUCGAGAAAUAAUACCCAGCAACAGAGGAUUGAGCAUCA
B15: 36507729_36507849_895_3pUTR_ENSMUSG00000043671_ENSMUST00000051377|mouse|control|control (ssRNA)
RNA: GGGAGUUCUACAGUCCGACGAUCGAAAGAGGCUGUAAAUUUGGUCUCAGGAAGUAGGUAAUUGCUGCAAUCUGAAUUGCAAAAAAAGGCAGAGCCCAGUUCUCCCUCAGCGGGAUGGUAAACUCGACUCUUGUGGUGUCUAUUCAACAGAGGAUUGAGCAUCA

Molecular target: T1, UNK ZnF1-3
Test: nsRBNS (natural sequence RNA bind-n-seq); RBNS binding buffer (assumed for nsRBNS): 25 mM Tris pH 7.5, 150 mM KCl, 3 mM MgCl2, 0.01% Triton X-100, 500 ug/ml BSA, 20 U/ml SUPERase-In, 4 C; UNK is unkempt and MSI1 is Musashi-1; names of the RNAs are library labels; protein concentration not given here; high values mean tight binding

Binder | binding signal [enrichment R]
B1 | 2.68
B2 | 0.558
B3 | 1.38
B4 | 0.297
B5 | 0.311
B6 | 3.74
B7 | 1.27
B8 | 1.56
B9 | 11.1
B10 | 0.982
B11 | 13.5
B12 | 0.819
B13 | 13.2
B14 | 2.47
B15 | 0.793
